We go through 39 compounds from PubChem BioAssay (EPA / NIEHS).

Each structure is given as a SMILES string. Several values for one entry are separate records, joined by “and”; a condition that tells them apart may be missing. Equal values may be shown once. Results filed as inconclusive are left out. Some structures have more than one record in an assay (separate samples or runs), and their calls can disagree. Activity calls are given as the source filed them. How the source made its calls: active means hit-call score of the fitted dose curve at least 0.9, where 1 is the maximum; inconclusive means response in the unintended direction; inactive means score below 0.9.

The AC50 is the concentration giving half of the maximal activity seen.

Sequence of Nuclear receptor subfamily 1 group I member 2 (Homo sapiens) (O75469 whole entry, looked up): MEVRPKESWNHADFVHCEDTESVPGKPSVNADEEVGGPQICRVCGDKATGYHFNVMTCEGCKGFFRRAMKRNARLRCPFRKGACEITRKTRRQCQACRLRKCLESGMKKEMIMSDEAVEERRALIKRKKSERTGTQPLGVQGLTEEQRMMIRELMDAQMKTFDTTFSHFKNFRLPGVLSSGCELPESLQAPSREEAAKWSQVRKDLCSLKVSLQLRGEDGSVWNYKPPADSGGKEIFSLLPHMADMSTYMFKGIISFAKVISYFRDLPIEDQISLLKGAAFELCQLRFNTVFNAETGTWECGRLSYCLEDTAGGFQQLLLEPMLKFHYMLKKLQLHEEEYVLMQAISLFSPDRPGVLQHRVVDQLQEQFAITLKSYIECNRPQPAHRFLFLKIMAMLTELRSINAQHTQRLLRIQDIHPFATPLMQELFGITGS

The assay has as its target Nuclear receptor subfamily 1 group I member 2 (Homo sapiens) (UniProt O75469). Briefly: ATG_PXR_TRANS: Attagene TRANS-FACTORIAL HepG2 Assay for human Pregnane X Receptor (PXR) (AID 2283008). As for the experimental part:
ATG_TRANS is a cell-based, multiplexed-readout assay that uses HepG2, a human liver cell line, with measurements taken at 24 hours after chemical dosing in a 24-well plate.ATG_PXR_TRANS is one of 30 assay component(s) measured or calculated from the ATG_TRANS assay. It is designed to make measurements of mRNA induction, a form of inducible reporter, as detected with fluorescence intensity signals by Reverse transcription polymerase chain reaction (RT-PCR) and Capillary electrophoresis technology.Data from the assay component ATG_PXR_TRANS was analyzed into 1 assay endpoint. This assay endpoint, ATG_PXR_TRANS, was analyzed in the positive analysis fitting direction relative to DMSO as the negative control and baseline of activity. Using a type of inducible reporter, measures of mRNA for gain-of-signal activity can be used to understand the reporter gene at the transcription factor-level as they relate to the gene NR1I2. Furthermore, this assay endpoint can be referred to as a primary readout, because this assay has produced multiple assay endpoints where this one serves a reporter gene function. To generalize the intended target to other relatable targets, this assay endpoint is annotated to the nuclear receptor intended target family, where the subfamily is non-steroidal.
Human liver HepG2 cells are transiently transfected with multiple reporter transcription units (MRTUs) in 6-well plates using FuGene 6 reagent (Roche; 3 ml FuGene/1 mg DNA). The MRTU constructs are regulated by a cis-regulating element (promoter). […] A major difference between the CIS and TRANS system is that in CIS activities of endogenous TFs are measured, whereas the TRANS assay evaluates changes in activities of exogenous, chimeric NR-Gal4 proteins. […] At the end of 24 hour incubation, total RNA was isolated using TriZol reagent (Invitrogen). The isolated RNA is then reverse-transcribed using oligo(dT) primer and Mo-MLV reverse transcriptase (Invitrogen) with DNAse I (Ambion) treatment for 30 min. The one-tenth of the produced cDNA was amplified by PCR using Taq DNA polymerase (Invitrogen) and two reporter sequence-specific primers. The PCR products were fluorescently labeled by primer extension with 6-arboxyfluorescein (6-FAM) 5'-labeled reporter sequence-specific primer (2 min at 95 C, 20 s at 68 C and 10 min at 72 C) and these products were digested with 5U of HpaI (New England Biolabs) for 2h at 37 C. The fragments were purified using Qiaquick PCR columns (Qiagen), analyzed on an ABI 3130xL genetic analyzer (Applied Biosystems) with peak positions identified by using a set of X-rhodamine (ROX)-labeled MapMarker1000 molecular weight standards (BioVentures). The raw capillary electrophoresis data was processed using Attagraph software (Attagene).
Regarding `O=C(O)C(F)(OC(F)(F)C(F)(F)C(F)(F)F)C(F)(F)F` (stereo not given), the compound was called inactive.
The same measure, in the same setting: to `O=P1(N(CCCl)CCCl)NCCCO1` (stereo not given) belongs “inactive”; to `CCN(CC)C1CCCCC1`, “inactive”.
For the compound `CO/N=C(/C(=O)OC)c1ccccc1COc1ccccc1C`, the AC50 is 4.28 µM (active).
Take `CCNc1nc(Cl)nc(NC(C)(C)C)n1`: the AC50 is 4.35 µM (active).
Still for that read-out and setting: under `CC(C)(C)c1ccc(O)cc1` stands 14.8 µM (active).
`c1nc[nH]n1`: the compound was classed as inactive.
Regarding `CCOP(=S)(OCC)SCSc1ccc(Cl)cc1`, the AC50 is 5.52 µM (active).
Take `CCCCN(CCCC)N=O`: the outcome was inactive.
On the same count and under the same terms, to `Cc1ccc([N+](=O)[O-])cc1C` belongs “inactive”.
For the compound `CCOP(=S)(OCC)SCn1nnc2ccccc2c1=O`, the AC50 was 0.716 µM (active).
For the compound `ClC(Cl)c1ccccc1`, the result was inactive.
As to `CCOC(=O)c1ccccc1N`, the result was inactive.
On to `N#Cc1c(-c2ccc(Cl)cc2)[nH]c(C(F)(F)F)c1Br`, for which the concentration at half-maximal activity (AC50) is 0.585 µM (active).
For the compound `c1ccc(OP(Oc2ccccc2)Oc2ccccc2)cc1`, the outcome was inactive.
In the case of `COC(=O)C(F)(F)C(F)(F)OC(F)(C(F)(F)F)C(F)(F)OC(F)=C(F)F` (stereo not given), the AC50 was 6.57 µM (active) and 19.5 µM (active) and 5.88 µM (active).
As to `FC(F)(F)C(F)(C(F)(F)F)C(F)(F)C(F)(F)CC1CO1` (stereo not given), the outcome was inactive.
With `CCCCOCC1CO1` (stereo not given), the compound was called inactive.
As to `O=c1[nH]c2ccccc2c(=O)o1`, the result was inactive.
On to `CCOP(=S)(S)OCC`, for which the compound was called inactive.
As to `OCC(F)(F)OC(F)(F)C(F)(F)OC(F)(F)C(F)(F)OC(F)(F)F`, the result was inactive.
As for `CN(C)C(=O)Cl`, the outcome was inactive.
Take `O=P(Oc1ccccc1)(Oc1ccccc1)Oc1ccccc1`: the AC50 is 0.693 µM (active).
As to `Oc1ccc(I)cc1`, the call was inactive.
`c1ccc2c(c1)Nc1ccccc1S2`: the AC50 is 11.1 µM (active).
`CCC(C)(C)c1ccc(O)cc1`: the AC50 is 7.92 µM (active).
As for `CCCCCCCc1ccc(O)cc1`, the outcome was inactive and the AC50 is 11.1 µM (active).
`CCCCc1ccccc1`: the result was inactive.
For `O=C(O)C1C(C(=O)O)C2(Cl)C(Cl)=C(Cl)C1(Cl)C2(Cl)Cl` (stereo not given), the compound was classed as inactive.
With `ClC(Cl)=C(c1ccc(Cl)cc1)c1ccccc1Cl`, the concentration at half-maximal activity (AC50) is 2.27 µM (active).
As to `O=C(O)C(F)(F)OC(F)(F)C(F)(F)OC(F)(F)C(=O)O`, the call was inactive.
In the case of `CCCCN(CC)C(=O)SCCC`, the call was inactive.
As to `O=S(=O)(c1ccc(O)cc1)c1ccc(O)cc1`, the call was inactive.
For `COP(=O)(O)OC`, the AC50 is 27.2 µM (active).
`CCCCN(CCCC)SN(C)C(=O)Oc1cccc2c1OC(C)(C)C2`: the AC50 is 16 µM (active).
With `C=CC(=O)OCC(F)(F)C(F)F`, the compound was called inactive.
On the same count and under the same terms, to `O=C(O)C=CC(F)(C(F)(F)F)C(F)(F)F` belongs “inactive”; to `CC1(C)CN=C(NN=C(/C=C/c2ccc(C(F)(F)F)cc2)/C=C/c2ccc(C(F)(F)F)cc2)NC1`, “inactive”; to `OCC(F)(F)OC(F)(F)C(F)(F)OC(F)(F)CO`, “inactive”.
